Measured values published in the supplement of paper PMC13380429.

System: Vero E6 infected with SARS-CoV-2
Test: inhibition of SARS-CoV-2 cytopathic effect; higher = more antiviral protection, active = above 15
Settings: 48 h

Measured: inhibition of SARS-CoV-2 cytopathic effect

CCOC(=O)Nc1ccc2c(c1)N(C(=O)CCN1CCOCC1)c1ccccc1S2 [moracizine]
inactive: 1 nM 0.84% | 8.33 nM 3.43% | 100 nM -0.23% | 833.33 nM 2.61% | 10000 nM 5.32%

C/C=C(/C)C(=O)O[C@H]1C(C)=C[C@]23C(=O)[C@@H](C=C(CO)[C@@H](O)[C@]12O)[C@H]1[C@@H](C[C@H]3C)C1(C)C [ingenol-mebutate]
inactive: 1 nM -1.66% | 8.33 nM -1.76% | 100 nM -8.12% | 833.33 nM -7.76% | 10000 nM -8.66%

Nn1cnc2cc3ccccc3cc2c1=O [centazolone]
inactive: 1 nM -0.59% | 8.33 nM 0.85% | 100 nM 0.4% | 833.33 nM -1.41% | 10000 nM 0.93%

COc1ccc(-c2oc3cc(OC)ccc3c2C(=O)c2ccc(C#N)cc2)cc1
inactive: 1 nM -2.41% | 8.33 nM -2.08% | 100 nM -3.03% | 833.33 nM -3.9% | 10000 nM 1.7%

O=C(O)c1cc(=O)c2c(OCC(O)COc3cccc4oc(C(=O)O)cc(=O)c34)cccc2o1 [cromoglicic-acid]
inactive: 1 nM -0.6% | 8.33 nM -0.04% | 100 nM -1.5% | 833.33 nM 0.49% | 10000 nM -0.11%

O=C(CCBr)N1CCN(C(=O)CCBr)CC1 [pipobroman]
inactive: 1 nM 0.26% | 8.33 nM -0.92% | 100 nM -3.06% | 833.33 nM -6.9% | 10000 nM -3.48%

Nc1ccc(-c2nc3ccc(-c4nc5ccc(N)cc5[nH]4)cc3[nH]2)cc1
inactive: 1 nM -0.32% | 8.33 nM 0.21% | 100 nM -0.94% | 833.33 nM 2.79% | 10000 nM 6.35%
